# PubChem BioAssay
# Calls of active or inactive are those of the source.
# Experiments:
# [1] = small molecules captured by biotinylated probe aFSTL3 – biochemical, small-molecule microarray, fluorescence 635/667, stem cell growth factor project, primary screen (AID 1064); conditions: higher = more signal;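 also: measures binding of the biotinylated anti-FSTL3 antibody to printed compounds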
# [2] = binders from COS7 lysate, DM2A8 probe, primary screen, torsin A project, cell lysate, small-molecule microarray, fluorescence 635/667 (AID 1065); conditions: higher = more signal, COS7 lysate expressing mutant human TOR1A
# [3] = small molecules captured by biotinylated probe aFGF2 – biochemical, small-molecule microarray, fluorescence 635/667, stem cell growth factor project, primary screen (AID 1067); conditions: higher = more signal;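 also: measures binding of biotinylated aFGF2 protein to printed compounds on slides; z-score merges feature fluorescence and signal-to-noise across triplicate slides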
# [4] = small molecules captured by biotinylated probe aFGF10 – biochemical, small-molecule microarray, fluorescence 635/667, stem cell growth factor project, primary screen (AID 1071); conditions: higher = more signal;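 also: score merges 667 nm spot intensity and signal to noise from triplicate slides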
# [5] = molecular target: Neurogenic locus notch homolog protein 2 (Homo sapiens) (UniProt Q04721); experiment: small molecules binding Notch2 protein – biochemical, small-molecule microarray, 635 nm fluorescence, stem cell growth factors, primary screen (AID 1073); conditions: higher = more signal
# [6] = molecular target: Pro-neuregulin-1, membrane-bound isoform (Homo sapiens) (UniProt Q02297); experiment: small molecules binding neuregulin-1 protein – biochemical, small-molecule microarray, fluorescence 635/667, psychiatric disease protein project, primary screen (AID 1075); conditions: NRG1 binding, 635 nm fluorescence, higher = more signal;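 also: score combines 667 nm spot fluorescence with signal to noise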
# [7] = test system: Neuregulin-1 EGF-like domain; experiment: small molecules binding NRG1 EGF domain – biochemical, small-molecule microarray, 635 nm fluorescence, primary screen (AID 1081); conditions: higher = more signal;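 also: binding of the protein to compounds printed on small-molecule microarray slides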
# [8] = FRG1 expression reporter modulators in myotubes – cell-based, C2C12 myotubes, firefly/Renilla luciferase, luminescence, FRG1 inhibition for FSHD, primary screen (AID 1084); conditions: FRG1 promoter luciferase, higher = more signal, called active from +8 up or from −8 down
# [9] = small molecules captured by biotinylated probe aFST – biochemical, small-molecule microarray, fluorescence 635/667, stem cell growth factor project, primary screen (AID 1086); conditions: higher = more signal;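 also: score merges 667 nm fluorescence with signal-to-noise of each printed compound spot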
# [10] = binders of probe aHhip on microarray, primary screen, stem cell growth factor project, biochemical, small-molecule microarray, fluorescence 635/667 (AID 1087); conditions: higher = more signal;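 also: score merges spot fluorescence at 667nm with spot signal to noise ratio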
# [11] = test system: PRMT1 (protein arginine N-methyltransferase 1); experiment: small molecules binding arginine methyltransferase PRMT1 – biochemical, small-molecule microarray, 635 nm fluorescence, primary screen (AID 1088); conditions: higher = more signal;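 also: binding of Prmt1 protein to compounds spotted on small-molecule microarray slides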
# [12] = growth effects on S. cerevisiae YJM789 – YJM789 clinical isolate, OD600, 24 h, basal, primary screen (AID 1089); conditions: higher = more signal, called active from +8 up or from −8 down;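 also: growth of clinical yeast isolate S. cerevisiae YJM 789 seeded 1000 cells per well; test concentration not given here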
# [13] = S. pombe growth modifiers, basal conditions – strain 972, OD600, 24 h, no modulator, primary screen (AID 1090);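 also: basal condition with compound alone and no growth modifier present; test concentration not given here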; conditions: S. pombe 972 growth, higher = more signal, called active from +8 up or from −8 down
# [14] = budding yeast growth modifiers under rapamycin – strain BY4716, OD600, 96 h, primary screen (AID 1091); also: test concentration not given here; conditions: S. cerevisiae BY4716 + rapamycin, higher = more signal, called active from +8 up or from −8 down
# [15] = molecular target: Torsin-1A-interacting protein 2 (Homo sapiens) (UniProt Q8NFQ8); experiment: small molecules binding lysate-expressed LULL1 – cell lysate, human LULL1 lysate, 635/667 nm fluorescence, primary screen (AID 1092); conditions: small-molecule microarray, hLULL1 lysate binding, 635 nm fluorescence; higher = more signal;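 also: probe is lysate of COS7 cells overexpressing human LULL1; score merges per-feature 667 nm fluorescence with signal-to-noise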
# [16] = optical density change of DRC41 E. coli – strain DRC41, OD650, 24 h, E. coli filamentation project, primary screen (AID 1093);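 also: MC1000 strain lacking acrAB efflux and sulA so SOS filamentation is blocked; test concentration not given here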; conditions: E. coli DRC41 growth, higher = more signal, called active from +8 up or from −8 down
# [17] = probe aLefty2 binding to arrayed compounds – biochemical, biotinylated probe, 635/667 nm fluorescence, primary screen (AID 1094); conditions: small-molecule microarray, higher = more signal;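 also: score merges spot fluorescence near 667 nm with spot signal-to-noise ratio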
# [18] = test system: Noggin (protein binding on small-molecule microarray); experiment: small molecules binding Noggin protein – biochemical, 635/667 nm fluorescence, primary screen (AID 1095); conditions: 635 nm fluorescence, higher = more signal;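 also: score merges 667 nm feature fluorescence with signal to noise over triplicate slides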
# [19] = molecular target: Neurogenic locus notch homolog protein 3 (Homo sapiens) (UniProt Q9UM47); experiment: small molecules binding NOTCH3 protein – biochemical, 635/667 nm fluorescence, primary screen (AID 1096); conditions: small-molecule microarray, 635 nm fluorescence, higher = more signal
# [20] = probe aEGFR binding to arrayed compounds – biochemical, biotinylated probe, 635/667 nm fluorescence, primary screen (AID 1097); conditions: small-molecule microarray, higher = more signal;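 also: probe is a biotinylated anti-EGFR antibody binding compounds printed on slides; score combines fluorescence near 667 nm and signal to noise of each spot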
# Chain of Neurogenic locus notch homolog protein 2 (Homo sapiens) (Q04721 whole entry, looked up, canonical isoform): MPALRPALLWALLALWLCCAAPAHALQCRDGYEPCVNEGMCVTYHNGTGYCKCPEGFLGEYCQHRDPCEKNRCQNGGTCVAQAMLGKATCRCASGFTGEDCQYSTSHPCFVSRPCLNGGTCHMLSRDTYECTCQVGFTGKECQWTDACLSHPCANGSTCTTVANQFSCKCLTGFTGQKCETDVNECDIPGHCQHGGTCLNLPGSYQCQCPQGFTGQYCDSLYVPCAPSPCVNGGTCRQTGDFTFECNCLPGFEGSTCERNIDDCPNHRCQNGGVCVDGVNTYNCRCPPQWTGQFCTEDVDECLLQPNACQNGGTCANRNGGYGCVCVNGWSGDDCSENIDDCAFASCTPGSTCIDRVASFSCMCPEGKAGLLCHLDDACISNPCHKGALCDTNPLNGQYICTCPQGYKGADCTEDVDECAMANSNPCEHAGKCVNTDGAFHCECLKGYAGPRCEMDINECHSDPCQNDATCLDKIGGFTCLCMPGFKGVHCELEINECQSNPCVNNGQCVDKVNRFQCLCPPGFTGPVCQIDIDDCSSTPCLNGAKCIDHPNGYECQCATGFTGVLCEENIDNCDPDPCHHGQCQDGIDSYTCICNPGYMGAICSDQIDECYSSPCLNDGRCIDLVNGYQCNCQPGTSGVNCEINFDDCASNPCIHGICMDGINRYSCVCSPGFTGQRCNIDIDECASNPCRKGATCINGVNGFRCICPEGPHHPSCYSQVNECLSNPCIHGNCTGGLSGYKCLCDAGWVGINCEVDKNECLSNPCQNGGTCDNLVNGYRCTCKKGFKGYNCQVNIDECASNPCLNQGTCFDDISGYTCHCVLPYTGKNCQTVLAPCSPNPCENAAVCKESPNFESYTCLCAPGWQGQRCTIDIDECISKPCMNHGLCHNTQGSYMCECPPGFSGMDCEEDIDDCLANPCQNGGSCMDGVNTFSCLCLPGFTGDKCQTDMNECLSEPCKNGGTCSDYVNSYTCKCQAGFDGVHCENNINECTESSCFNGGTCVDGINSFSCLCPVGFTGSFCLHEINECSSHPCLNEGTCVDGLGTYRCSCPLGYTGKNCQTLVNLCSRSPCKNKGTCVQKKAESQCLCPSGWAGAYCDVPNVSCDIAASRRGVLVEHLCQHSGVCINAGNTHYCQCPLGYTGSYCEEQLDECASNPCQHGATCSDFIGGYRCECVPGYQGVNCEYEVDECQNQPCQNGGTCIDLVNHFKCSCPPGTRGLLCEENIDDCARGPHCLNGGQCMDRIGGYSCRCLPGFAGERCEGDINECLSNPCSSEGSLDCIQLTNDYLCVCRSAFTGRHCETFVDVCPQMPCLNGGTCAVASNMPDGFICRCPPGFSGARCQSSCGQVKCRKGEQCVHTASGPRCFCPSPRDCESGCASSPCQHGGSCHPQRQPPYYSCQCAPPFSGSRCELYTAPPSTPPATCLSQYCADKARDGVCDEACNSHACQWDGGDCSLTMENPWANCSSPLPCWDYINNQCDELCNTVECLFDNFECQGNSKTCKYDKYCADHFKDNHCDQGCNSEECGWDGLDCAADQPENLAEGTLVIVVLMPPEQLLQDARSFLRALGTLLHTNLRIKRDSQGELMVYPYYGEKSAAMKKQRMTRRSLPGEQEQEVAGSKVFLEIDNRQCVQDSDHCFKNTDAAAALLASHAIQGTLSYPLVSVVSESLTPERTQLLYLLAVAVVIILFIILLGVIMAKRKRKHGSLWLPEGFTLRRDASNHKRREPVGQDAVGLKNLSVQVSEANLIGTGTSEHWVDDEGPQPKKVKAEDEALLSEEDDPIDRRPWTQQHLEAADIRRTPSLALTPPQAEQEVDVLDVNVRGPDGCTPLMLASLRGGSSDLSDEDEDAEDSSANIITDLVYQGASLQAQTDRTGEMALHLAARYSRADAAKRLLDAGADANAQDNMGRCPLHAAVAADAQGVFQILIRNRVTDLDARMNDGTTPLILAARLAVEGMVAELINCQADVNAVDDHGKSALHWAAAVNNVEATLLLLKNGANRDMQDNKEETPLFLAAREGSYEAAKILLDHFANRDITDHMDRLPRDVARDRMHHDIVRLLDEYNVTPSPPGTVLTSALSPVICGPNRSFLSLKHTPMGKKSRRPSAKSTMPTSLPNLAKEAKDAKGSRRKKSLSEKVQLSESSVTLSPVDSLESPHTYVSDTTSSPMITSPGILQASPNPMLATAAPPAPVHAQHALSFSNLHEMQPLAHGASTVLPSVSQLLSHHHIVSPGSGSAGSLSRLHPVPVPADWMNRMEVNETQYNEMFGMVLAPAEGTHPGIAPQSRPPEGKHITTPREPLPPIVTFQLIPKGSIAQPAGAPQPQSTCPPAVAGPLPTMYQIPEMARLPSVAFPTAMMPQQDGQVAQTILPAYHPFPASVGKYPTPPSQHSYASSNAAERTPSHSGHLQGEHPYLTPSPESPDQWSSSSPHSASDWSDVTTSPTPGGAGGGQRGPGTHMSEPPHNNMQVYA
# Chain of Torsin-1A-interacting protein 2 (Homo sapiens) (Q8NFQ8 whole entry, looked up): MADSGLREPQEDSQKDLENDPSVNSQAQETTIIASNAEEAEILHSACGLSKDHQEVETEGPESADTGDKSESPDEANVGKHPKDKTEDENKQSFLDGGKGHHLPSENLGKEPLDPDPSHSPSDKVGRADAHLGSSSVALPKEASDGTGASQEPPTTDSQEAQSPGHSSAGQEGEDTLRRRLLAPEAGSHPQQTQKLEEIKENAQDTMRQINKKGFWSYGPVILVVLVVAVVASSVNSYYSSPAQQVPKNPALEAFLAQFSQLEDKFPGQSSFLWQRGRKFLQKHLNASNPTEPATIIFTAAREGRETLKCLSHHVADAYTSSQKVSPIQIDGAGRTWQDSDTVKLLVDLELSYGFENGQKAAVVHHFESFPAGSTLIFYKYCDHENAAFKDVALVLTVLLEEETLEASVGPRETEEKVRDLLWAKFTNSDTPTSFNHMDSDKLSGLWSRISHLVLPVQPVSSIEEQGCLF
# Chain of Pro-neuregulin-1, membrane-bound isoform (Homo sapiens) (Q02297 whole entry, looked up, the tested form may be a part, canonical isoform): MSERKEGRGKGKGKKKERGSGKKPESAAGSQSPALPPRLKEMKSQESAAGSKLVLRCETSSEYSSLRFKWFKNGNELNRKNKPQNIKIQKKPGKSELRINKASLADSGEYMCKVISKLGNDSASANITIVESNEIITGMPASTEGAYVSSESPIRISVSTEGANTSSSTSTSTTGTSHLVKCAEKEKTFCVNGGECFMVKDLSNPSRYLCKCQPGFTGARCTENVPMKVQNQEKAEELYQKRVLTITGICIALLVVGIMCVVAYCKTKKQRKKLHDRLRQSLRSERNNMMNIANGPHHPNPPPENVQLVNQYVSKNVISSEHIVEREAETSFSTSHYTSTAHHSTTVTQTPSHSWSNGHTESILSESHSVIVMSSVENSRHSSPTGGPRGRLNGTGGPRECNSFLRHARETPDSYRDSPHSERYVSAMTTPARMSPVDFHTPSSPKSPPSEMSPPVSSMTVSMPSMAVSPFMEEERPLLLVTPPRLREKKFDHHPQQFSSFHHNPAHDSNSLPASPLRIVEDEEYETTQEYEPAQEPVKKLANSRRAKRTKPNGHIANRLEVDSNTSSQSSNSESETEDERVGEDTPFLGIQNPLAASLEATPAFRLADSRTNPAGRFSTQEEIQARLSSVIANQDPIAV
Compound,composite z-score [1],composite z-score [2],composite z-score [3],composite z-score [4],composite z-score [5],composite z-score [6],composite z-score [7],z-score [8],composite z-score [9],composite z-score [10],composite z-score [11],z-score [12],z-score [13],z-score [14],composite z-score [15],z-score [16],composite z-score [17],composite z-score [18],composite z-score [19],composite z-score [20]
NC(=O)NCC#Cc1ccc2c(c1)[C@]1(C(=O)N2)[C@H](c2ccc(OCCO)cc2)N2[C@H](c3ccccc3)[C@H](c3ccccc3)OC(=O)[C@H]2[C@@H]1C(=O)N1CCCCCCC1,3.57,0.48,0.943,1.2,1.53,1.74,0.955,-0.154 (inactive),3.04,3.79,1.09,1.57 (inactive),1.43 (inactive),3.66 (inactive),3.3,-0.53 (inactive),1.73,1.88,1.04,1.06
C[N+](C)(C)CCCCCCNC(=O)[C@@H]1C[C@@H]2C(=O)NCC(=O)N2[C@@H]1c1ccc(O)cc1,-0.416,1.27,-0.116,0.391,-0.149,1.51,1.43,2.8 (inactive),0.0022,-0.0088,1.53,0.302 (inactive),0.274 (inactive),-0.0145 (inactive),2.39,-0.239 (inactive),-0.0942,1.53,1.06,-0.141
CN(C)C(=O)[C@@]1(CCS(=O)(=O)c2ccccc2)N=C(c2ccc(OCCCO)cc2)O[C@H]1c1ccccc1CN=[N+]=[N-],-0.323,0.124,0.226,0.972,1.33,1.63,1.27,-1.56 (inactive),0.889,-0.236,1.54,-1.54 (inactive),-0.346 (inactive),0.0194 (inactive),3.79,1.15 (inactive),0.0225,1.66,1.12,0.0316
CCCC=C(CCC)[C@@H](NS(=O)(=O)CC)c1ccccc1,-0.14,-0.534,0.0583,0.576,1.15,0.808,1.09,1.33 (inactive),0.725,-0.0645,1.17,0.472 (inactive),1.22 (inactive),0.565 (inactive),2.57,-0.66 (inactive),0.195,0.222,1.16,0.0093
C=CCC(OC(C)=O)[C@@H]1[C@@H](N(Cc2ccc(-c3ccccc3)cc2)C(=O)c2cccc3ccccc23)c2cc(OCCCO)ccc2N1C(=O)c1ccc2ccccc2n1 (stereo not given in full),-0.0204,0.113,-0.102,-0.0251,0.127,0.152,-0.669,-1.45 (inactive),0.294,0.0373,0.171,-0.288 (inactive),-0.283 (inactive),-0.291 (inactive),0.53,0.488 (inactive),0.0469,-0.0394,0.336,0.045
COC(=O)[C@@]1(Cc2ccccc2N=[N+]=[N-])N=C(c2ccc(OCCCO)cc2)O[C@H]1c1ccccc1,0.135,0.748,0.0904,0.264,0.287,1.5,1.16,-2.33 (inactive),0.0635,-0.0994,1.14,-0.0982 (inactive),-3 (inactive),23 (active),1.21,0.0111 (inactive),-0.0654,0.314,0.94,-0.115
CC(C)(C)OC(=O)CC[C@@]1(C(=O)N2CCCCC2)N=C(c2ccc(OCCCO)cc2)O[C@@H]1c1ccccc1CN=[N+]=[N-],0.165,0.159,0.103,0.355,1.65,1.98,1.22,-1.98 (inactive),1.63,0.0854,1.54,-0.492 (inactive),-0.689 (inactive),-0.0683 (inactive),3.66,0.308 (inactive),0.208,0.39,1.05,0.0026
C=CCNC(=O)[C@H]1[C@@H]2C(=O)O[C@@H](c3ccccc3)[C@@H](c3ccccc3)N2[C@@H](c2ccc(OCCO)cc2)[C@]12C(=O)N(C(=O)OCCOC)c1ccc(C#CC3=CCCCC3)cc12,-0.0822,0.967,-0.0711,1.13,0.844,1.43,1.28,-0.974 (inactive),0.344,-0.0296,1.55,0.573 (inactive),0.656 (inactive),2.97 (inactive),2.76,1.89 (inactive),-0.0477,0.826,1.09,-0.0237
CCCCC(O)C1C=CC2C(=O)N(Cc3ccccc3)C(=O)C2N1n1cnnc1 (stereo not given),-0.246,0.095,0.0311,0.22,0.225,1.1,1.08,0.2 (inactive),0.437,0.312,0.623,-0.28 (inactive),0.653 (inactive),-0.335 (inactive),2.57,-0.981 (inactive),-0.103,0.159,0.62,0.035
[N-]=[N+]=Nc1ccccc1C[C@]1(C(=O)NCCN2CCOCC2)N=C(c2ccc(OCCCO)cc2)O[C@H]1c1ccccc1N=[N+]=[N-],-0.195,-0.354,0.125,0.763,1.64,1.59,1.33,-0.344 (inactive),0.839,0.113,1.55,-2.65 (inactive),-4.92 (inactive),-0.821 (inactive),3.37,0.683 (inactive),0.491,0.708,1.03,0.542
COc1ccc([Si](C)(C)[C@@H]2[C@@H](CCO)O[C@]3(C(=O)N(Cc4ccc(N5C(=O)c6ccccc6Oc6ccccc65)cc4)c4ccccc43)[C@H]2C)cc1,0.197,-0.589,-0.106,-0.124,-0.323,1.09,0.736,-1.69 (inactive),-0.0716,-0.0324,0.106,3.36 (inactive),0.262 (inactive),37.6 (active),-0.49,0.045 (inactive),-0.0359,-0.0905,0.18,-0.241
[N-]=[N+]=Nc1ccccc1[C@@H]1OC(c2ccc(OCCCO)cc2)=N[C@]1(CCS(=O)(=O)c1ccccc1)C(=O)NCc1ccccc1,0.207,0.599,0.294,0.655,1.52,1.9,1.1,0.271 (inactive),1.8,-0.196,1.13,0.728 (inactive),-0.111 (inactive),0.635 (inactive),3.23,0.846 (inactive),0.813,0.326,1.12,0.203
COCCOC(=O)N1C(=O)[C@@]2(c3ccccc31)[C@H](c1ccccc1OCCO)N1[C@H](c3ccccc3)[C@H](c3ccccc3)OC(=O)[C@H]1[C@@H]2C(=O)N1CCc2cc(OC)c(OC)cc2C1,0.184,0.124,0.071,0.336,0.403,0.982,1.25,-1.61 (inactive),0.356,0.28,1.52,2.11 (inactive),1.99 (inactive),6.86 (inactive),2.01,0.344 (inactive),0.0706,1.34,1.04,0.0556
CC1=C2[C@@H](CCc3ccccc3)OB(O)C[C@@H]2[C@@H]2C(=O)C=CC(=O)[C@@H]2C1,-0.741,0.654,-0.0887,1.13,1.38,0.51,0.976,-1.57 (inactive),0.32,-0.16,1.31,-0.689 (inactive),-15.6 (active),-0.679 (inactive),0.775,-0.315 (inactive),0.0037,0.642,1.1,0.0484
O=C1O[C@H](c2ccccc2)[C@H](c2ccccc2)N2[C@H]1[C@@H](C(=O)N1CCCCCCC1)[C@]1(C(=O)Nc3ccc(C#CCCO)cc31)[C@H]2c1ccc(OCCO)cc1,3.51,2.79,0.972,1.49,1.76,2.84,1.35,-0.409 (inactive),3.33,2.53,1.56,1.55 (inactive),-0.0863 (inactive),3.73 (inactive),5.06,0.669 (inactive),1.6,2.36,1.01,1.28
Cc1ccc(S[C@]2(C(=O)NCC(C)C)CC(=O)N(C3CCCCC3)[C@@H]2c2ccc(CO)cc2I)cc1,-0.25,0.0044,0.062,0.384,0.939,1.42,1.03,-2.29 (inactive),0.0997,-0.166,1.56,-0.525 (inactive),0.293 (inactive),-0.0866 (inactive),2.59,0.12 (inactive),0.11,0.165,1,-0.276
O=C1C[C@@](C(=O)O)(c2ccc([N+](=O)[O-])cc2)[C@@H](c2ccc(CO)cc2)N1CC12CC3CC(CC(C3)C1)C2,0.524,0.603,-0.009,0.527,1.13,1.38,1.12,-2.54 (inactive),0.49,-0.196,1.54,0.629 (inactive),-2.98 (inactive),0.117 (inactive),2.3,0.91 (inactive),0.0446,0.257,0.857,0.06
C=CCOc1ccc([C@@H]2CC=C(C(=O)OCC)[C@H](c3cccc(Br)c3)N2S(=O)(=O)c2ccc(C)cc2)cc1,0.474,-0.229,-0.0901,-0.0763,-0.672,0.866,0.0455,-4.03 (inactive),0.176,-0.3,-0.227,-2.1 (inactive),-0.493 (inactive),0.196 (inactive),0.652,-0.372 (inactive),0.049,-0.351,-0.32,-0.0456
O=C1O[C@H](c2ccccc2)[C@H](c2ccccc2)N2[C@H]1[C@@H](C(=O)N1CCN(c3ncccn3)CC1)[C@]1(C(=O)Nc3ccc(C#CCCO)cc31)[C@H]2c1ccc(OCCO)cc1,0.0379,1.26,0.0229,1.26,1.53,0.826,0.995,0.0862 (inactive),1.35,-0.0994,1.54,0.987 (inactive),1.14 (inactive),4.15 (inactive),3.13,0.132 (inactive),0.152,1.47,1.1,0.155
